Test results reported in article PMC11574364.

The sequences below were run against RBM8A (Homo sapiens, UniProt Q9Y5S9) (assay: protein domain microarray probed with biotinylated miRNA; Domain array: 20 mM Tris-HCl pH 7.4, 200 mM KCl, 0.2 mM EDTA, 0.05% NP40, 2 ug/ul heparin, overnight 4 C. ORF array: PBS pH 7.0 with RNase inhibitor, 100 ng RNA; high values mean tight binding). Details: ssRNA.

| Sequence | binding signal |
| --- | --- |
| UGAGGUAGUAGGUUGUAUAGUU | 23.6 ± 8.27 fluorescence intensity |
| CAGUGCAAUGAUGAAAGGGCAU | 194 ± 11.7 fluorescence intensity |
| AGAGGUAGUAGGUUGCAUAGUU | 530 ± 30.3 fluorescence intensity |
| UGAGGUAGUAGGUUGUGUGGUU | 492 ± 15.8 fluorescence intensity |
| UGAGGUAGUAGGUUGUAUGGUU | 462 ± 23.2 fluorescence intensity |

The sequences below were run against T1, PGC-1 alpha (Homo sapiens, UniProt Q9UBK2) in the same assay as above. Details: ssRNA.
T1 sequence: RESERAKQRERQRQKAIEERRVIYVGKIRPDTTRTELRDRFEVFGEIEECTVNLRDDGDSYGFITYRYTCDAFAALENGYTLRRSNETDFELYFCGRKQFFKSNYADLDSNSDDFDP

| Sequence | binding signal |
| --- | --- |
| CAGUGCAAUGAUGAAAGGGCAU | 52.5 ± 18.4 fluorescence intensity |
| AGAGGUAGUAGGUUGCAUAGUU | 50.4 ± 6.92 fluorescence intensity |
| UGAGGUAGUAGGUUGUGUGGUU | 72.3 ± 6.39 fluorescence intensity |
| UGAGGUAGUAGGUUGUAUGGUU | 61.6 ± 8.6 fluorescence intensity |

What follows are sequences tested against T2, NOVA1(3) (Homo sapiens, UniProt P51513) in the same assay as above. Details: ssRNA.
T2 sequence: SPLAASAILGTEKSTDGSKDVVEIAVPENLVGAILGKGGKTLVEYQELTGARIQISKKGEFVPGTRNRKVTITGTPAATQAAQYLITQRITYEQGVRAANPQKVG

| Sequence | binding signal |
| --- | --- |
| UGAGGUAGUAGGUUGUAUAGUU | 39 ± 1.15 fluorescence intensity |
| CAGUGCAAUGAUGAAAGGGCAU | 735.5 ± 6.54 fluorescence intensity |
| UAGCUUAUCAGACUGAUGUUGA | 126.9 ± 0.87 fluorescence intensity |
| AGAGGUAGUAGGUUGCAUAGUU | 1990 ± 38.5 fluorescence intensity |
| UGAGGUAGUAGGUUGUGUGGUU | 202.3 ± 0.523 fluorescence intensity |
| UGAGGUAGUAGGUUGUAUGGUU | 111 ± 7.91 fluorescence intensity |

Each sequence was assayed against T3, SFRS2 (Homo sapiens, UniProt Q01130) in the same assay as above. Details: ssRNA.
T3 sequence: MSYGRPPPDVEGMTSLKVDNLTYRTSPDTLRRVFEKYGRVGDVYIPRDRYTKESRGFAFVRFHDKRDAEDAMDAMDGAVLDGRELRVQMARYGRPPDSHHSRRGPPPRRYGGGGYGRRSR

| Sequence | binding signal |
| --- | --- |
| UGAGGUAGUAGGUUGUAUAGUU | 464 ± 35 fluorescence intensity |
| CAGUGCAAUGAUGAAAGGGCAU | 1100 ± 38.7 fluorescence intensity |
| UAGCUUAUCAGACUGAUGUUGA | 480 ± 21.9 fluorescence intensity |
| AGAGGUAGUAGGUUGCAUAGUU | 1507 ± 5.18 fluorescence intensity |
| UGAGGUAGUAGGUUGUGUGGUU | 1219 ± 7.53 fluorescence intensity |
| UGAGGUAGUAGGUUGUAUGGUU | 1110 ± 31.5 fluorescence intensity |

These sequences were tested against T4, STRBP(2) (Homo sapiens, UniProt Q96SI9) in the same assay as above. Details: ssRNA.
T4 sequence: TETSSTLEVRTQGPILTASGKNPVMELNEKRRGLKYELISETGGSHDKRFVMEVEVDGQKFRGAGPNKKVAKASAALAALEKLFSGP

| Sequence | binding signal |
| --- | --- |
| AGAGGUAGUAGGUUGCAUAGUU | 38.5 ± 2.51 fluorescence intensity |
| UGAGGUAGUAGGUUGUGUGGUU | 83.8 ± 5.54 fluorescence intensity |
| UGAGGUAGUAGGUUGUAUGGUU | 56.6 ± 5.37 fluorescence intensity |

These sequences were tested against T5, KHDRBS3 (Homo sapiens, UniProt O75525) in the same assay as above. Details: ssRNA.
T5 sequence: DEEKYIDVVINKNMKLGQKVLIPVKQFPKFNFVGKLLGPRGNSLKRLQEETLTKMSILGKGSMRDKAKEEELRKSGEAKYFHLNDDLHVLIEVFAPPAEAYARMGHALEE

| Sequence | binding signal |
| --- | --- |
| UGAGGUAGUAGGUUGUAUAGUU | 21.1 ± 1.79 fluorescence intensity |
| CAGUGCAAUGAUGAAAGGGCAU | 23.5 ± 3.87 fluorescence intensity |
| AGAGGUAGUAGGUUGCAUAGUU | 26.3 ± 5.34 fluorescence intensity |
| UGAGGUAGUAGGUUGUGUGGUU | 28.2 ± 0.368 fluorescence intensity |
| UGAGGUAGUAGGUUGUAUGGUU | 22.9 ± 1.58 fluorescence intensity |

What follows are sequences tested against T6, PGC-1 beta (Homo sapiens, UniProt Q86YN6) in the same assay as above. Details: ssRNA.
T6 sequence: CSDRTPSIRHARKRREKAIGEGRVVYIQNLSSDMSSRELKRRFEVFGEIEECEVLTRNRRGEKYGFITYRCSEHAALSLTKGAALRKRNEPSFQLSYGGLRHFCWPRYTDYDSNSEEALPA

| Sequence | binding signal |
| --- | --- |
| UGAGGUAGUAGGUUGUAUAGUU | 45.6 ± 6.99 fluorescence intensity |
| CAGUGCAAUGAUGAAAGGGCAU | 78.9 ± 4.49 fluorescence intensity |
| AGAGGUAGUAGGUUGCAUAGUU | 196 ± 13.5 fluorescence intensity |
| UGAGGUAGUAGGUUGUGUGGUU | 385 ± 12.8 fluorescence intensity |
| UGAGGUAGUAGGUUGUAUGGUU | 260 ± 19.3 fluorescence intensity |

What follows are sequences tested against hnRNP E2(3) (Homo sapiens, UniProt Q15366) in the same assay as above. Details: ssRNA.
Sequence of hnRNP E2(3) (Q15366 269-365): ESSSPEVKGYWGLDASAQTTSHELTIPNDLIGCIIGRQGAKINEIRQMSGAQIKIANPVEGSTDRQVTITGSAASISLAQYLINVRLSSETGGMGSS

| Sequence | binding signal |
| --- | --- |
| UGAGGUAGUAGGUUGUAUAGUU | 23.4 ± 0.594 fluorescence intensity |
| CAGUGCAAUGAUGAAAGGGCAU | 21.9 ± 0.262 fluorescence intensity |
| UAGCUUAUCAGACUGAUGUUGA | 20.9 ± 1.85 fluorescence intensity |
| AGAGGUAGUAGGUUGCAUAGUU | 21.7 ± 1.28 fluorescence intensity |
| UGAGGUAGUAGGUUGUGUGGUU | 20.3 ± 0.735 fluorescence intensity |
| UGAGGUAGUAGGUUGUAUGGUU | 20.2 ± 0.297 fluorescence intensity |

These sequences were tested against T7, RBM12(1-2) (Homo sapiens, UniProt Q9NTZ6) in the same assay as above. Details: ssRNA.
T7 sequence: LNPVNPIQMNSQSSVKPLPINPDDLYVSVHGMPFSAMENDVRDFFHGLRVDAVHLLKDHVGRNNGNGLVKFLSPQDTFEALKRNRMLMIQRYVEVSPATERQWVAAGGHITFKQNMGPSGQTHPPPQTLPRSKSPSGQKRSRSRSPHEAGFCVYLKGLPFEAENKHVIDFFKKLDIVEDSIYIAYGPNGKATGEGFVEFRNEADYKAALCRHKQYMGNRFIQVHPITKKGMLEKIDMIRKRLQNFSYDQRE

| Sequence | binding signal |
| --- | --- |
| UGAGGUAGUAGGUUGUAUAGUU | 321 ± 62.5 fluorescence intensity |
| CAGUGCAAUGAUGAAAGGGCAU | 873 ± 45.6 fluorescence intensity |
| UAGCUUAUCAGACUGAUGUUGA | 271 ± 62.1 fluorescence intensity |
| AGAGGUAGUAGGUUGCAUAGUU | 1270 ± 68.8 fluorescence intensity |
| UGAGGUAGUAGGUUGUGUGGUU | 1210 ± 36.7 fluorescence intensity |
| UGAGGUAGUAGGUUGUAUGGUU | 1230 ± 64.3 fluorescence intensity |
